The source made the active and inactive calls. Rule for the calls: active = hit-call score of the fitted dose curve at least 0.9, where 1 is the maximum; inactive = score below 0.9.
Columns and labels:
Conditions in all cases: mRNA level, 48 h; actives raise or lower the signal
[1] = read-out: Potassium channel subfamily K member 1 (KCNK1), KCNK1 (gene 3775); experiment: LTEA_HepaRG_KCNK1: Life Technologies and Expression Analysis (LTEA) Assay for Potassium channel subfamily K member 1 (KCNK1) using HepaRG (AID 2283511)
Procedure, shortened: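 KCNK1 transcript measured by TaqMan qRT-PCR against three housekeeping genes, after HepaRG cells were treated 48 h with eight half-log concentrations (top 100 uM, 0.5% DMSO). Curves fitted bidirectionally relative to vehicle.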

[2] = read-out: Keratin 19 (KRT19), KRT19 (gene 3880); experiment: LTEA_HepaRG_KRT19: Life Technologies and Expression Analysis (LTEA) Assay for Keratin 19 (KRT19) using HepaRG (AID 2283512)
Procedure, shortened: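 KRT19 transcript levels, measured by Fluidigm qRT-PCR against three housekeeping genes, are fitted for gain or loss of signal relative to DMSO. Human HepaRG cells receive test chemicals (top 100 uM, half-log steps, 0.5% DMSO) for 48 hours.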

[3] = read-out: JUN Transcription Factor, JUN (gene 3725); experiment: LTEA_HepaRG_JUN: Life Technologies and Expression Analysis (LTEA) Assay for JUN Transcription Factor using HepaRG (AID 2283513)
Procedure, shortened: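 Read-out is JUN transcript level by TaqMan qRT-PCR, normalized to ACTB, GAPDH and POLR2A, after 48 h chemical treatment of HepaRG cells. Concentration-response spanned eight half-log points up to 100 uM in 0.5% DMSO.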

[4] = read-out: Lipase C (LIPC), LIPC (gene 3990); experiment: LTEA_HepaRG_LIPC: Life Technologies and Expression Analysis (LTEA) Assay for Lipase C (LIPC) using HepaRG (AID 2283514)
Procedure, shortened: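 LIPC expression was quantified by qRT-PCR against three housekeeping genes (ACTB, GAPDH, POLR2A). Differentiated human HepaRG cells received eight half-log doses (top 100 uM, 0.5% DMSO) in duplicate for 48 h; fitting bidirectional relative to DMSO.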

[5] = read-out: Lipoprotein lipase (LPL), LPL (gene 4023); experiment: LTEA_HepaRG_LPL: Life Technologies and Expression Analysis (LTEA) Assay for Lipoprotein lipase (LPL) using HepaRG (AID 2283515)
Procedure, shortened: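 LPL transcript levels quantified by TaqMan qRT-PCR against three housekeeping genes after 48 h chemical treatment of HepaRG cells. Eight-point half-log series from 100 uM in 0.5% DMSO, tested in duplicate; bidirectional fitting versus vehicle.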

[6] = read-out: MicroRNA 122 (MIR122), gene 406906; experiment: LTEA_HepaRG_MIR122: Life Technologies and Expression Analysis (LTEA) Assay for MicroRNA 122 (MIR122) using HepaRG (AID 2283516); note: the transcript read is the microRNA miR-122
Procedure, shortened: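 Human liver HepaRG cultures receive test chemicals for 48 h at eight half-log concentrations from 100 uM. Expression is quantified by qRT-PCR with ACTB/GAPDH/POLR2A normalization and fitted bidirectionally against 0.5% DMSO.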

[7] = read-out: matrix metalloproteinase-10 (MMP10), MMP10 (gene 4319); experiment: LTEA_HepaRG_MMP10: Life Technologies and Expression Analysis (LTEA) Assay for matrix metalloproteinase-10 (MMP10) using HepaRG (AID 2283517)
Procedure, shortened: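 Expression measured by TaqMan qRT-PCR with ACTB/GAPDH/POLR2A normalisation after 48 h chemical exposure of HepaRG cells. Eight half-log concentrations, top 100 uM, 0.5% DMSO vehicle, duplicates; gain or loss fitted against vehicle.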

[8] = read-out: MYC, MYC (gene 4609); experiment: LTEA_HepaRG_MYC: Life Technologies and Expression Analysis (LTEA) Assay for MYC using HepaRG (AID 2283518)
Procedure, shortened: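 HepaRG, ~100,000 cells/well, collagen I; 48 h plating; serum-free induction medium; 48 h dosing, duplicate, 100 uM top, half-log, 0.5% DMSO; total RNA → qRT-PCR MYC; gain/loss fit vs DMSO.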

[9] = read-out: matrix metalloproteinase-3 (MMP3), MMP3 (gene 4314); experiment: LTEA_HepaRG_MMP3: Life Technologies and Expression Analysis (LTEA) Assay for matrix metalloproteinase-3 (MMP3) using HepaRG (AID 2283519)
Procedure, shortened: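 Fluidigm-based TaqMan qRT-PCR, normalized to ACTB, GAPDH and POLR2A and fitted bidirectionally versus 0.5% DMSO, measured transcript levels. Treatment: duplicate 48 h exposures of HepaRG cells, ~100,000/well, to eight half-log concentrations topping at 100 uM.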

[10] = read-out: Paternally Expressed 10 (PEG10), PEG10 (gene 23089); experiment: LTEA_HepaRG_PEG10: Life Technologies and Expression Analysis (LTEA) Assay for Paternally Expressed 10 (PEG10) using HepaRG (AID 2283520);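 for AC50: PEG10 transcript by qRT-PCR normalised to ACTB GAPDH and POLR2A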
Procedure, shortened: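 Human HepaRG cultures are dosed for 48 h across an eight-point half-log series starting at 100 uM, with 0.5% DMSO as vehicle and baseline. Gain or loss of PEG10 transcript is measured by qRT-PCR and fitted in both directions.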

[11] = read-out: Nuclear factor NF-kappa-B p105 subunit (Homo sapiens) (UniProt P19838); experiment: LTEA_HepaRG_NFKB1: Life Technologies and Expression Analysis (LTEA) Assay for Nuclear Factor Kappa B Subunit 1 (NFKB1) using HepaRG (AID 2283521)
Procedure, shortened: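 HepaRG, 48 h exposure; 8-pt half-log series from 100 uM in 0.5% DMSO; duplicates. Readout: NFKB1 mRNA by qRT-PCR (Fluidigm arrays), housekeeping-normalized. Gain/loss fit vs DMSO baseline.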

[12] = read-out: Protein phosphatase 2A (PPP2R4), PTPA (gene 5524); experiment: LTEA_HepaRG_PPP2R4: Life Technologies and Expression Analysis (LTEA) Assay for Protein phosphatase 2A (PPP2R4) using HepaRG (AID 2283522)
Procedure, shortened: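 Cells were plated, cultured 48 h, switched to serum-free induction medium, then dosed for 48 h (8 points, max 100 uM, 0.5% DMSO). RNA was isolated and PPP2R4 expression measured by TaqMan qRT-PCR.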

[13] = read-out: solute carrier (SLC22A1), SLC22A1 (gene 6580); experiment: LTEA_HepaRG_SLC22A1: Life Technologies and Expression Analysis (LTEA) Assay for solute carrier (SLC22A1) using HepaRG (AID 2283524);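 for AC50: differentiated human HepaRG liver cells in serum-free induction medium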
Procedure, shortened: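 Transcript level of SLC22A1 quantified by qRT-PCR (normalized to three housekeeping genes) after 48 h chemical exposure of HepaRG cells, eight concentrations up to 100 µM, half-log steps, 0.5% DMSO vehicle. Gain or loss relative to DMSO fitted bidirectionally.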

[14] = read-out: Pyruvate Dehydrogenase Kinase 4 (PDK4), PDK4 (gene 5166); experiment: LTEA_HepaRG_PDK4: Life Technologies and Expression Analysis (LTEA) Assay for Pyruvate Dehydrogenase Kinase 4 (PDK4) using HepaRG (AID 2283525)
Procedure, shortened: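 Readout is qRT-PCR of PDK4 transcript, normalized to three housekeeping genes, with bidirectional fitting against 0.5% DMSO vehicle. Differentiated HepaRG cells were treated 48 h in serum-free induction medium, duplicate wells, eight-point half-log series topping at 100 uM.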

[15] = read-out: NAD(P)H dehydrogenase [quinone] 1 (NQO1), NQO1 (gene 1728); experiment: LTEA_HepaRG_NQO1: Life Technologies and Expression Analysis (LTEA) Assay for NAD(P)H dehydrogenase [quinone] 1 (NQO1) using HepaRG (AID 2283526)
Procedure, shortened: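 Transcript induction or suppression is quantified by qRT-PCR in human HepaRG liver cells dosed for 48 hours. Eight half-log concentrations topping at 100 uM are used, with 0.5% DMSO as vehicle and baseline.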

[16] = read-out: succinate dehydrogenase complex iron sulfur subunit B (SDHB), SDHB (gene 6390); experiment: LTEA_HepaRG_SDHB: Life Technologies and Expression Analysis (LTEA) Assay for succinate dehydrogenase complex iron sulfur subunit B (SDHB) using HepaRG (AID 2283528)
Procedure, shortened: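 Readout is SDHB transcript level by qRT-PCR, normalised to three housekeeping genes and fitted bidirectionally against 0.5% DMSO vehicle. Human HepaRG cells were treated for 48 h at up to 100 uM.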

[17] = read-out: Signal transducer and activator of transcription 3 (Homo sapiens) (UniProt P40763); experiment: LTEA_HepaRG_STAT3: Life Technologies and Expression Analysis (LTEA) Assay for Signal transducer and activator of transcription (STAT3) using HepaRG (AID 2283529)
Procedure, shortened: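 STAT3 transcript quantified by qRT-PCR against three housekeeping genes (ACTB, GAPDH, POLR2A), fitted both directions relative to DMSO. HepaRG cultures exposed 48 h to eight half-log concentrations, top 100 uM, 0.5% DMSO, serum-free induction medium.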

[18] = read-out: solute carrier (SLCO1B1), SLCO1B1 (gene 10599); experiment: LTEA_HepaRG_SLCO1B1: Life Technologies and Expression Analysis (LTEA) Assay for solute carrier (SLCO1B1) using HepaRG (AID 2283530)
Procedure, shortened: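 HepaRG, serum-free induction medium, 48 h dosing, 8-pt half-log from 100 uM, 0.5% DMSO vehicle, duplicates. Readout: SLCO1B1 mRNA, qRT-PCR, ACTB/GAPDH/POLR2A normalization; up or down fit vs DMSO.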

[19] = read-out: Nuclear factor erythroid 2-related factor 2 (Homo sapiens) (UniProt Q16236); experiment: LTEA_HepaRG_NFE2L2: Life Technologies and Expression Analysis (LTEA) Assay for Nuclear factor erythroid 2-related factor 2 (NFE2L2) Transcription Factor using HepaRG (AID 2283527)
Procedure, shortened: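 NFE2L2 transcript level was read by qRT-PCR (housekeeping ACTB/GAPDH/POLR2A normalisation) after 48 h chemical treatment of HepaRG in serum-free induction medium. Duplicate 8-point half-log curves, top 100 uM, 0.5% DMSO vehicle; up- or down-regulation fitted against vehicle.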

[20] = read-out: Phosphatase and tensin (PTEN), PTEN (gene 5728); experiment: LTEA_HepaRG_PTEN: Life Technologies and Expression Analysis (LTEA) Assay for Phosphatase and tensin (PTEN) using HepaRG (AID 2283523)
Procedure, shortened: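 Read-out: TaqMan qRT-PCR of PTEN transcript, normalized to three housekeeping genes, fitted in both directions against 0.5% DMSO. Differentiated human HepaRG cultures received chemicals for 48 h, eight-point half-log series topping at 100 uM.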

Measured: AC50

Signal transducer and activator of transcription 3 (Homo sapiens), sequence (P40763 whole entry, looked up): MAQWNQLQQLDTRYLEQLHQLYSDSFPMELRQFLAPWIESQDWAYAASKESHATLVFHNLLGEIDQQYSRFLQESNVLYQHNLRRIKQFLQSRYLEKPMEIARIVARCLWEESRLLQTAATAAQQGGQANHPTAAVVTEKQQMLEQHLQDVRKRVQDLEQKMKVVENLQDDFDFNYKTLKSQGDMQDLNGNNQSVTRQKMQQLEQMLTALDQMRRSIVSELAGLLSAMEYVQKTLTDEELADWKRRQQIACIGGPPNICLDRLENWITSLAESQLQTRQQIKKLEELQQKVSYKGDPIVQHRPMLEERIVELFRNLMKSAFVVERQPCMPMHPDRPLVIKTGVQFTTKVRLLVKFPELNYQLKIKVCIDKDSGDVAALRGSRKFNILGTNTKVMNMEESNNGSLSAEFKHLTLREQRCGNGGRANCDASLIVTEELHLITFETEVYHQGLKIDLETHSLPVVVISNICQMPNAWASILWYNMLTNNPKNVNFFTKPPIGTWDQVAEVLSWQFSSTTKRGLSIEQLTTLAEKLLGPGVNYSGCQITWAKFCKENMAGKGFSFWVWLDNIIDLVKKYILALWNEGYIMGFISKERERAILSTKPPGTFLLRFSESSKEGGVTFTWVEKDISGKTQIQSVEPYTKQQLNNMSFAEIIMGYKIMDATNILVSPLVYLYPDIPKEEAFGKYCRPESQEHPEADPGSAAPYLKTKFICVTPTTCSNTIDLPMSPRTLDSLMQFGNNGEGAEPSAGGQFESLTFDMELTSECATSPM
Nuclear factor erythroid 2-related factor 2 (Homo sapiens), sequence (Q16236 whole entry, looked up): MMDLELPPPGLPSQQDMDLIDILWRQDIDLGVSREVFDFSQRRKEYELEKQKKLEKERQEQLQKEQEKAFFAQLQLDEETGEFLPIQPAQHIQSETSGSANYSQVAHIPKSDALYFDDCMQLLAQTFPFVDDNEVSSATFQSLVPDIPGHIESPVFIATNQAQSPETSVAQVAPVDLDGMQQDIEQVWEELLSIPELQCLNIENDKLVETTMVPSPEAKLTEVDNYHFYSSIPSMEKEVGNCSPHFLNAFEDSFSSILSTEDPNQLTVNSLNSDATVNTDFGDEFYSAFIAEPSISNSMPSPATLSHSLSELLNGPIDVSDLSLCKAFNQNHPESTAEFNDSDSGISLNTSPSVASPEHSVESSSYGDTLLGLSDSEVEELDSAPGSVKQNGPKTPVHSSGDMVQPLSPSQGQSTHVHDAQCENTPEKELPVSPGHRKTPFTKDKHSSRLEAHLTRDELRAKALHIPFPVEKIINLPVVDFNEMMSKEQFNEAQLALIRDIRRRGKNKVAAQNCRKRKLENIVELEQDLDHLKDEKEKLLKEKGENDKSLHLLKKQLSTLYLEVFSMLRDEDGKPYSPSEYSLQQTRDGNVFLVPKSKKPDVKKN
Nuclear factor NF-kappa-B p105 subunit (Homo sapiens), sequence (P19838 whole entry, looked up): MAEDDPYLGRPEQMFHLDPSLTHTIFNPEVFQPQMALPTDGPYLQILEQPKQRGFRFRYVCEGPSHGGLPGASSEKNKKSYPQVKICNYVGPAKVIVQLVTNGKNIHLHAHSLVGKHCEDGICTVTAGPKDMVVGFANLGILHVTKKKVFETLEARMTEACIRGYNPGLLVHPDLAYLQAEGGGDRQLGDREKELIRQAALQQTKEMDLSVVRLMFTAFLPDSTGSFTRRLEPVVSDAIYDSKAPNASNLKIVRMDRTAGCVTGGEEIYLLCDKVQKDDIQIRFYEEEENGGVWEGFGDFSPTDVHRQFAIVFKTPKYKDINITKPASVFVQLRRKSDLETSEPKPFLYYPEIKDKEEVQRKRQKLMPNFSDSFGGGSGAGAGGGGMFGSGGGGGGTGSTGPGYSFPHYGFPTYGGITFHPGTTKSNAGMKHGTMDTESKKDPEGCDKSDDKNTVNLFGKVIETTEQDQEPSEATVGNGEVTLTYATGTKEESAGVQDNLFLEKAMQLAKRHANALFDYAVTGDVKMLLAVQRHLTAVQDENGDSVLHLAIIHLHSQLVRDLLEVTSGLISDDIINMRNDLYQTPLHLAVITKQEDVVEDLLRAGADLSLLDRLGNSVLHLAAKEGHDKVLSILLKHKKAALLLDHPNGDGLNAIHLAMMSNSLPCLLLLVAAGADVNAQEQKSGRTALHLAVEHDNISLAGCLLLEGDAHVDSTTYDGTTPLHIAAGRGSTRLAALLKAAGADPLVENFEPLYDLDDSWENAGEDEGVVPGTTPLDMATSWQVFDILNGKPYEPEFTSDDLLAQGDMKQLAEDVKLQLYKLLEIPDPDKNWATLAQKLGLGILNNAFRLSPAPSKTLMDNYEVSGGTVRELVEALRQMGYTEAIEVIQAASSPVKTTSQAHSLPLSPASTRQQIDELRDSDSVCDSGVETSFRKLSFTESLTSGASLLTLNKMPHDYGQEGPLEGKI

O=C(OC[C@H]1O[C@@H](OC(=O)c2cc(O)c(O)c(OC(=O)c3cc(O)c(O)c(O)c3)c2)[C@H](OC(=O)c2cc(O)c(O)c(OC(=O)c3cc(O)c(O)c(O)c3)c2)[C@@H](OC(=O)c2cc(O)c(O)c(OC(=O)c3cc(O)c(O)c(O)c3)c2)[C@@H]1OC(=O)c1cc(O)c(O)c(OC(=O)c2cc(O)c(O)c(O)c2)c1)c1cc(O)c(O)c(OC(=O)c2cc(O)c(O)c(O)c2)c1
inactive: [1] | [2] | [3] | [16] | [17]
active: [4] 8.46 µM | [5] 15.2 µM | [6] 9.05 µM | [7] 9.49 µM | [8] 6.08 µM | [9] 15.2 µM | [10] 9.75 µM | [11] 8.67 µM | [12] 3.88 µM | [13] 15.2 µM | [14] 24.5 µM | [15] 5.1 µM | [18] 9.07 µM

O=C1CCCCCN1
not listed: [20]
inactive: all other assays above

CC(O)CN(CCN(CC(C)O)CC(C)O)CC(C)O (centres undefined)
active: [12] 12.5 µM | [19] 12.6 µM
inactive: all other assays above

CN(C)c1ccc(N=NS(=O)(=O)O)cc1
active: [2] 18.9 µM | [13] 20.5 µM | [17] 0.717 µM
not listed: [11] | [15] | [19]
inactive: all other assays above

CN(C)c1ccc(Cc2ccc(N(C)C)cc2)cc1
active: [2] 40.8 µM | [4] 80.1 µM | [6] 50 µM | [9] 50 µM | [10] 37.3 µM
not listed: [5] | [19]
inactive: all other assays above

Cn1cnc([N+](=O)[O-])c1Sc1ncnc2nc[nH]c12
inactive: [3] | [5] | [7] | [11] | [12] | [15] | [16] | [17]
active: [1] 4.15 µM | [2] 5.94 µM | [4] 17.7 µM | [6] 4.54 µM | [8] 6.38 µM | [9] 1.9 µM | [10] 1.66 µM | [13] 16.1 µM | [14] 6.61 µM | [18] 1.62 µM

CCCCCCCCO
active: [1] 83.9 µM
not listed: [11] | [15] | [20]
inactive: all other assays above

CNS(=O)(=O)c1cc(C(=O)N2CCC(CCN3C4CCC3CC(n3c(C)nc5ccccc53)C4)(c3cccc(F)c3)CC2)c(Cl)cc1F (centres undefined)
active: [2] 18.3 µM | [4] 30.1 µM | [6] 18.8 µM | [8] 26.1 µM | [10] 13.3 µM | [13] 18.8 µM | [14] 28.9 µM | [16] 17.3 µM | [18] 13.1 µM
not listed: [5] | [15]
inactive: all other assays above

CCCCC(CC)COC(=O)c1ccc(C(=O)OCC(CC)CCCC)cc1 (centres undefined)
not listed: [11] | [15] | [19]
inactive: all other assays above

CC(C)CCCCCCOC(=O)c1ccc(C(=O)OCCCCCCC(C)C)c(C(=O)OCCCCCCC(C)C)c1
not listed: [11] | [15]
inactive: all other assays above

Cc1c(-c2cccnc2)c2ccccc2n1CCCCC(=O)O
active: [14] 27.6 µM
not listed: [13] | [15] | [20]
inactive: all other assays above

CCCCCCc1ccc(O)cc1O
active: [14] 66.4 µM
not listed: [11]
inactive: all other assays above

O=C1OC(=O)C2C3C=CC(C3)C12 (centres undefined)
not listed: [11] | [20]
inactive: all other assays above
